Hits are enriched below; roughly 6.5% of the tested compounds scored in any of these assays.
Marburg entry inh: inhibitors of Marburg virus binding or cell entry. Marburg virus pseudotyped entry inhibition, cell reporter. Potency, µM (titrated, usually from 37.8 µM), for inactives: at the highest dose activity change, negative = inhibition, actives largely listed as inhibitors. AID 540276. 300,000 tested, 1.8% active; calls by dose curve; tested in HEK293 cells; also: potency is read from the fitted curve at half-maximal effect
FMDV antiviral: foot and mouth disease virus antiviral activity; Potency, µM (series often up to 57.9 µM), for inactives: at the highest dose activity change, negative = inhibition, actives largely listed as inhibitors; FMDV antiviral cell-based qHTS; 410,000 tested, 1.2% active; calls by dose curve; tested in HEK293T cells; also: read-out not given here; potency is read from the fitted curve at half-maximal effect; nearly all actives have a fitted effect of over 45% in size
Vaccinia mCherry: inhibitors of vaccinia virus infection (mCherry reporter signal). Vaccinia virus mCherry reporter infection, fluorescence. Potency, µM (doses to about 36.5 µM), for the others: at the highest dose activity change, negative = inhibition, hits mostly inhibitors. 310,000 tested, 0.63% active. AID 720579; calls by dose curve; tested in A549 cells; also: potency is read from the fitted curve at half-maximal effect; nearly all actives have a fitted effect of over 35% in size
HCMV inh: human cytomegalovirus inhibition; HFF cells, HCMV-luciferase reporter, 72 h; active compounds read low; activity change, negative = inhibition, % at 57.5 µM; 410,000 tested, 4.5% active; in the data active = activity change below about -60%; inconclusive = no clear call, values can overlap the other calls; inactive = above about -39%
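Compounds were evaluated in HFFs infected with an HCMV luciferase reporter virus (MOI 1 PFU/cell). Luciferase in lysates collected 72 h post infection served as the replication measure.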
Lassa entry inh: Lassa virus entry inhibition; AID 540256; Potency, µM (doses to about 37.9 µM), for the others: top-dose activity change, negative = inhibition, actives largely listed as inhibitors; 300,000 tested, 1.2% active; Lassa virus pseudotype entry inhibition, cell reporter; calls by dose curve; tested in HEK293 cells; also: potency is read from the fitted curve at half-maximal effect; nearly all actives have a fitted effect of over 50% in size
Vaccinia Venus: inhibitors of vaccinia virus (Venus reporter). Vaccinia virus Venus reporter expression, fluorescence. Potency, µM (top dose mostly 36.5 µM), inactives show at the top dose activity change, negative = inhibition, most hits filed as inhibitors. 330,000 tested, 0.46% active. AID 720580; calls by dose curve; tested in A549 cells; also: potency is read from the fitted curve at half-maximal effect; nearly all actives have a fitted effect of over 30% in size
Active calls of the source: *; ! = repeats disagree; [ ] = another dose, or the depositor's remark. % is scaled to controls: 0 for no effect and ±100 for the full control effect.

Results for Cc1cc(F)ccc1NC(=O)CCS(=O)(=O)c1cc2c(cc1C)NC(=O)CO2 ?
FMDV antiviral: -7%; Vaccinia mCherry: -3%; HCMV inh: -105*; Lassa entry inh: 6%[46.1 µM]; Vaccinia Venus: -3%

What do the screens show for `Cc1ccc(CNC(=O)C2CCN(S(=O)(=O)c3ccc4c(c3)CC(C)N4C(=O)C3CC3)CC2)cc1` (stereo not drawn)?
FMDV antiviral: -25%; Vaccinia mCherry: -12%[7.34 µM]; HCMV inh: -10; Vaccinia Venus: -10%[7.34 µM]

How did CCC(c1nnnn1CCc1ccccc1)N(Cc1ccco1)Cc1cc2cc(C)cc(C)c2[nH]c1=O (stereo not drawn) do in these assays?
Marburg entry inh: inconclusive; FMDV antiviral: inconclusive; HCMV inh: -71*; Lassa entry inh: inconclusive; Vaccinia Venus: -21%

Results for COc1ccc(OC)c(Nc2ncnc3ccc(Br)cc23)c1 ?
FMDV antiviral: -26%; HCMV inh: -63*

How did O=C(/C=C/Sc1ccccc1)c1ccccc1 do in these assays?
Marburg entry inh: inconclusive; Vaccinia mCherry: -10%; HCMV inh: -83*; Lassa entry inh: 0%; Vaccinia Venus: -5%

Results for COc1cc(C(O)c2nc(C(=O)NCCN(C)C)cs2)cc(OC)c1OC (stereo not drawn) ?
HCMV inh: 2

How did Cc1ccc(-n2c(C)cc(/C=C3\SC(=O)NC3=O)c2C)cc1 do in these assays?
FMDV antiviral: 56%; HCMV inh: 25

Results for NC(=O)CNc1n[nH]c(=S)[nH]c1=O ?
Marburg entry inh: 3%[46.1 µM]; FMDV antiviral: 9%; Vaccinia mCherry: -8%; HCMV inh: -6; Lassa entry inh: 10%[46.1 µM]; Vaccinia Venus: -26%

Results for Cc1ccc(-c2ccc([C@@H]3[C@@H](CO)N4C(=O)CN(C(=O)c5ccncc5)C[C@H]34)cc2)cc1 ?
HCMV inh: 10

How did COc1cccc(NC(=O)CSc2nc3c([nH]c4ccccc43)c(=O)n2-c2cccc(Cl)c2)c1 do in these assays?
FMDV antiviral: -21%; Vaccinia mCherry: -3%[7.34 µM]; HCMV inh: -74*; Lassa entry inh: inconclusive; Vaccinia Venus: -6%[7.34 µM]

What do the screens show for `Cc1ccc(C(=O)c2coc3ccc(O)c(CN4CCN(C)CC4)c23)cc1`?
Marburg entry inh: 23µM*; FMDV antiviral: -20%; HCMV inh: 19; Lassa entry inh: -17%

How did C#CCN(C[C@@H]1[C@@H](OC(=O)Nc2cccs2)[C@@H](OC(=O)Nc2cccs2)C[C@H](C(=O)OC)[C@@H]1C(=O)OC)S(=O)(=O)c1ccc(C)cc1 do in these assays?
HCMV inh: -8

What do the screens show for `CN1CCC(N(C)S(=O)(=O)c2ccc(NC(=O)COc3ccc(Cl)cc3)cc2)CC1`?
FMDV antiviral: -28%; HCMV inh: -34

Results for COc1ccc(OC)c(-c2ccnc(-n3ncc(C(=O)NC(C)(C)CO)c3C3CC3)n2)c1 ?
FMDV antiviral: 34%; Vaccinia mCherry: -14%; Vaccinia Venus: 0%

What do the screens show for `C=CCc1cccc(/C=N/NC(=O)CNc2cccc3ccccc23)c1O`?
Marburg entry inh: -2%; FMDV antiviral: -14%; Vaccinia mCherry: inconclusive; HCMV inh: -23; Lassa entry inh: inconclusive; Vaccinia Venus: -27%

How did Oc1c(C(Nc2cccc(C(F)(F)F)c2)c2ccncc2)ccc2cccnc12 (stereo not drawn) do in these assays?
Marburg entry inh: inconclusive; FMDV antiviral: -16%; Vaccinia mCherry: inconclusive; HCMV inh: -99*; Lassa entry inh: inconclusive; Vaccinia Venus: inconclusive

Results for O=C(Nc1cccc(Cl)c1)c1ccc2c(c1)OCCO2 ?
Marburg entry inh: inconclusive; FMDV antiviral: inconclusive; Vaccinia mCherry: -14%; HCMV inh: 97; Lassa entry inh: inconclusive; Vaccinia Venus: -9%

Screening data deposited in PubChem by National Center for Advancing Translational Sciences (NCATS).
